# Sampled rows, rich in hits. Any-hit rate of the full collection: about 2.3%.
# GLS inh: blocks human kidney-isoform glutaminase activity | O94925 | GLS enzymatic activity, qHTS titration | Potency, µM (series often up to 45.5 µM), without a hit: at the top dose activity change, negative = inhibition, actives largely listed as inhibitors | hit rate 0.21% among 410,000 | AID 624170; also: % is scaled to controls: 0 for no effect and ±100 for the full control effect
# Target sequence (O94925 whole entry, looked up, canonical isoform): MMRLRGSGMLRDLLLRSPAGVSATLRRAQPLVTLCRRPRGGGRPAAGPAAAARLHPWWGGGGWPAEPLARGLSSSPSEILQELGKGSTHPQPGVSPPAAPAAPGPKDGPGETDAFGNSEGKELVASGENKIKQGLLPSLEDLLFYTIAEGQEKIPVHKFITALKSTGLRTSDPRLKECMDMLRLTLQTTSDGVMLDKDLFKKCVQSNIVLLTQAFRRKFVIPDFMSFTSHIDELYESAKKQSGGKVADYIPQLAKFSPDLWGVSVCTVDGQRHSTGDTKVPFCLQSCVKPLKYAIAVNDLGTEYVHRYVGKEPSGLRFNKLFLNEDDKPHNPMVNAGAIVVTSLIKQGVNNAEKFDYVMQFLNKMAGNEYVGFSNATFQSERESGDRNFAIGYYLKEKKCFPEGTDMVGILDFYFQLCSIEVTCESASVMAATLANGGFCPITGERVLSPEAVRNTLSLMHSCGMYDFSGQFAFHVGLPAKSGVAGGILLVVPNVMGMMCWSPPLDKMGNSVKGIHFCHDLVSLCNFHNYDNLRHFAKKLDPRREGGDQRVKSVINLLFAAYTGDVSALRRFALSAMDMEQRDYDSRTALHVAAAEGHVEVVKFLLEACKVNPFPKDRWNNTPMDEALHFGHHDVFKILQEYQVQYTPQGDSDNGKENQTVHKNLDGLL
#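 Read-out is an Amplex red fluorescence increase coupled through glutamate oxidase and HRP, measured before and after 30 min room-temperature incubation. hKGA is in 45 mM KH2PO4 (pH 8.2) with 0.02% Tween-20; glutamine added as 1mM solution.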
# GLP-1R agonist: agonists of human GLP-1 receptor; Potency, µM (top dose mostly 45.6 µM), for the others: top-dose activation, usual class: activators; AID 624172; hit rate 0.007% among 380,000; P43220; HEK293 GLP-1R CRE-luciferase, luminescence, 4-6 h; cells express a hypersensitive GLP-1R form; also: % of control where 0% means no effect
# GRP78 ERSR act: ER stress response induction in glioma | hit rate 0.02% among 420,000 | Potency, µM, for inactives: at the highest dose activation, usual class: activators | AID 602332 | U87-MG GRP78 promoter luciferase reporter, 16 h; also: series mostly up to about 76 µM; % of control where 0% means no effect; nearly all actives have a fitted effect of over 35% in size
#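 ERSR induction read as luciferase luminescence (Bright-Glo, 10 min at room temperature) in stably transfected human U87-MG glioma cells exposed to compounds for 16 h, using GRP78 as sensor.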
# PTHR1 agonist: agonists of human PTHR1 parathyroid hormone receptor. HEK293 GP2 PTHR1 cells, GloSensor cAMP luminescence, 1 h. Q03431. Potency, µM (doses to about 115 µM), without a hit: at the top dose activation, actives largely listed as activators. hit rate 0.075% among 410,000; also: nearly all actives have a fitted effect of over 55% in size
#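 HEK-293-derived GP2 cells expressing PTHR1 and a GloSensor cAMP reporter, 3,000/well, plated overnight, given luciferin plus IBMX (each 0.5 mM as added) for 1 h at 37 °C, then compound for 1 h at 37 °C. Luminescence was read after 15 min at room temperature.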
# GLP1R inv ag: acts as inverse agonist at human GLP-1 receptor; Potency, µM (highest dose often 38.3 µM), for inactives: at the top dose activity change, negative = inhibition, usual class: inhibitors; HEK293 GLP-1R CRE-luciferase, luminescence, 24 h; GLP-1R form is constitutively active; P43220; AID 624417; hit rate 1.6% among 410,000; also: % is scaled to controls: 0 for no effect and ±100 for the full control effect; nearly all actives have a fitted effect of over 55% in size
#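 HEK293 cells stably co-expressing constitutively active GLP-1R and a cAMP-responsive luciferase reporter were seeded in DMEM with 10% Nu serum, given compounds after 12 h, and incubated 24 h at 37 deg C. Luminescence was then read.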
# 12-LOX inh: blocks human arachidonate 12S-lipoxygenase; purified 12hLO, xylenol orange hydroperoxide absorbance; Potency, µM (series often up to 108 µM), for inactives: at the top dose activity change, negative = inhibition, usual class: inhibitors; hit rate 1.1% among 580,000; also: % is scaled to controls: 0 for no effect and ±100 for the full control effect
#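 Hydroperoxide product was detected by ferrous iron/xylenol orange as the 573 to 405 nm absorbance ratio. Arachidonic acid at 40 uM (final) was turned over for 30 min at room temperature by 150 nM human 12hLO, pH 7.0 Hepes buffer, after 15 min compound preincubation.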
# Starred values were filed as active, the others as inactive; i = inactive; ? = inconclusive; / = no result given; [ ] = another dose, or the depositor's remark. Calls follow the shape of the dose curve; as a rule, active = well fitted curve in the direction sought with a large enough effect; inconclusive = small, poorly fitted or top-dose-only effect, or another doubt; inactive = no such curve, though single readings can be large; an effect the other way counts as inactive or inconclusive. Potency is read from the fitted curve at half-maximal effect.
SMILES,GLS inh,GLP-1R agonist,GRP78 ERSR act,PTHR1 agonist,GLP1R inv ag,12-LOX inh
COc1ccc(NS(=O)(=O)c2cccc(-c3n[nH]c(=S)n3Cc3ccccc3)c2)cc1,-10.7%,-14.3%,-3.8%,-40.3%,-6.8%[0.307 µM],31.6µM*
CCc1nnc(N/N=C/c2c(C)[nH]c3ccccc23)n1N,?,-4.8%,-2.6%,-9.1%,17.7%,31.6µM*
COC(=O)c1[nH]c2cc(Cl)ccc2c1C=O,/,/,/,/,/,42.2%
CCCCC1=CC2=CC(=O)C(C)(OC(=O)c3cccs3)C(=O)C2=CO1 (configuration not stated),-25.4%,-4.4%,-4.0%,-36.8%,-5.7%,28.2µM*
C/C(=N\Nc1ccc(C)c(Cl)c1)c1ccncc1,-2.8%,11.1%,6.1%,-22.5%,?,44.7µM*
CCOC(=O)c1c(C)[nH]c(C(=O)C(C)N(C)Cc2ccc(F)cc2)c1C (configuration not stated),/,/,/,/,/,-14.0%
Cc1cccc(-c2n[nH]c(=S)n2C)c1,-28.2%,0.5%,-1.6%,-3.0%,-7.5%[0.307 µM],?
COc1ccc(-n2cc(-c3ccc(Cl)cc3)[nH]c2=S)cc1,-25.8%,4.1%,1.2%,-1.8%,18.5%,-27.7%
CCCC(=O)O,16.5%,-4.3%,-2.5%,/,/,/
COC(CNC(=O)CS(=O)Cc1nc(-c2ccccc2Cl)oc1C)OC (configuration not stated),/,/,/,/,/,-2.8%
CCN(CC)CCCNc1nc2ccccc2c2[nH]c3ccc(OC)cc3c12,-1.4%,-13.3%,-13.9%,-12.5%,?,44.7µM*
COc1ccccc1CNC(=O)C[C@@H]1[C@H](O)CCC2[C@](C)(CO)[C@H](OC(=O)NC3CCCCC3)CC[C@]21C (some centres not stated),/,/,/,/,/,98.6%
COc1ccc2c(c1)CCc1c-2n[nH]c1C(=O)NCCC(C)C,-2.6%,-2.9%,-6.9%,-90.8%,7.94µM*,20.7%
CCC(CC)C(=O)NC[C@@H]1C=C(C)[C@H](Cc2nc3c(C)cccc3[nH]2)C[C@H]1C(C)C,/,/,/,/,/,0.8%[176 µM]
C=C(C)CNC(=S)N/N=C(/C)c1ccc(C)o1,/,/,/,/,/,65.9%
CN(C)CCCNC(=S)Nc1ccc(-c2ccccc2)cc1,27.6%,0.1%,1.7%,-2.6%,11.2µM*,?
Cc1cc2c(cc1C)N(C(=O)CCl)CCN2C(=O)CCl,-0.1%,-15.9%,-13.7%,-40.0%,?,8.91µM*
Cc1cccc(N2NC3(CCCC(C)C3)NC2=S)c1C (configuration not stated),/,/,/,/,/,8.91µM*
CC(C)(C)n1ncc2c(=O)n(Cc3c(F)cccc3Cl)cnc21,-0.3%,12.5%,2.9%,-20.0%[57.5 µM],2.51µM*,4.0%
CC(C)c1cc(C(=O)NNC(=S)NCc2ccco2)c(O)c(C(C)C)c1,-1.8%,-12.3%,-5.7%,-34.4%,?,35.5µM*
O=C(N/N=C/c1cccc2ccccc12)c1n[nH]c2c1CCCC2,4.5%,11.7%,0.3%,-5.6%,1.12µM*,2.7%
Cc1[nH]c2ccccc2c1C(=O)C(=O)N(C)C1CCS(=O)(=O)C1 (configuration not stated),/,/,/,/,/,22.3%
CC(Oc1ccccc1)C(=O)N1CCN=C1SCc1ccccc1F (configuration not stated),1.7%,12.4%,-5.2%,i,3.98µM*,-3.1%
CCCCOc1ccc(CNn2c(C)nc3ccccc3c2=O)cc1,0.4%,-8.3%,2.1%,-1.7%[57.5 µM],0.2%,8.2%
N#C/C(=C/c1cccn1-c1cccc(C(F)(F)F)c1)c1ccc([N+](=O)[O-])cc1,/,/,/,/,/,2.2%
SMILES,GLS inh,GLP-1R agonist,GRP78 ERSR act,PTHR1 agonist,GLP1R inv ag,12-LOX inh
CCOc1ccc(CN2C(=O)c3ccccc3Sc3ccc(C(=O)NCCCN4CCOCC4)cc32)cc1,1.8%,-7.4%,-2.9%,-19.9%,12.6µM*,-22.3%
Cc1cccc(C)c1NC(=S)NCCc1ccc(O)c(O)c1,3.98µM*,1.1%,15.8µM*,-18.4%,6.2%[7.66 µM],35.5µM*
O=C(NC1CCN(Cc2ccccc2)CC1)c1cccc(S(=O)(=O)Nc2ccc(F)cc2)c1,2.6%,-0.4%,-6.5%,-21.0%,7.08µM*,?
O=C(CCN1CCC(c2ccccc2)C1)c1ccccc1 (configuration not stated),15.3%,11.4%,-3.3%,-25.4%[57.5 µM],1.9%,?
CCOC(=O)[C@]12CCCC=C1N(Cc1ccc(Cl)cc1Cl)C(=O)[C@H](CC(=O)NCc1cccc(C(F)(F)F)c1)C2,-7.4%,-3.0%,/,-10.9%,?,-1.7%
Cc1c(O)cc(C(=O)/C=C/c2ccccc2)cc1Cl,/,/,/,/,/,-11.7%
O=C(O)CC(CCc1ccccc1)OC1OC(CO)C(O)C(O)C1O (configuration not stated),?,10.5%,-0.9%,-46.1%,6.2%,44.7µM*
COc1ccc(SCC(=O)c2ccc(O)cc2O)cc1,/,/,/,/,/,39.8µM*
CCOc1ccc(NC(=O)Cn2c(Nc3cc(C)cc(C)c3)nc(C)cc2=O)cc1,/,/,/,/,/,35.5µM*
O=C(Cc1n[nH]c(=O)c2ccccc12)NC1CCc2ccccc21 (configuration not stated),/,/,/,/,/,4.6%
O=C(O)c1ccc(-c2nc3scc(-c4ccccc4)c3c(=O)[nH]2)cc1,6.3%,-0.8%,1.2%,17.8µM*,14.4%,15.2%
O[C@@H]1CN(CC2CCCCC2)[C@@H](c2ccccc2)C[C@H]1n1cc(-c2ccc(F)cc2)nn1,0.4%,-0.7%,1.1%,-40.7%,3.98µM*,-22.0%
CCCCC(O)(c1ccccc1)C(CN1CCOCC1)c1ccccc1 (configuration not stated),-1.6%,2.3%,-4.4%,-9.3%,10µM*,?
Cc1ccc(Nc2nc(-c3cccnc3)nc3ccccc23)cc1,-0.3%,25.0%,-5.2%,-21.1%,?,?
c1ccc(Nc2nc(-c3ccccn3)cs2)cc1,?,11.5%,-2.5%,-15.7%,5.62µM*,3.3%
CC(O)CNCCCOc1ccccc1OCc1ccccc1 (configuration not stated),-1.3%,-3.0%,-4.4%,i,?,-16.7%
C=C1C(=O)O[C@@H]2C3OC3(C)CC/C=C(\C)CC[C@@H]12 (some centres not stated),/,/,-10.8%,/,/,/
Cc1cccc(NNC(=S)Nc2ccccc2)c1,14.9%,-0.9%,3.9%,i,5.62µM*,?
COc1ccccc1CNc1nc(-c2ccc(C(=O)N(C)C)cc2)nc2ccccc12,/,/,-1.0%,/,/,-14.4%
CC(C)n1ncc2c(C(=O)NCc3ccccc3F)c3c(nc21)CCC3,/,/,/,/,/,-34.9%
CN1CCc2nc3ccccc3c(C(=O)OCC(=O)N(CCC#N)c3ccccc3)c2C1,-1.1%,6.2%,-2.2%,-6.4%,-15.6%,-12.6%
N#Cc1cc([N+](=O)[O-])cnc1Nc1ccccc1,-6.4%,8.91µM*,-5.0%,i,48.4%,-53.0%
CCN(CC#CCC1(O)c2ccccc2-c2ccccc21)CCO,-21.9%,-0.9%,-5.4%,-24.4%[57.5 µM],-11.6%,-26.2%

# Bioassay records as filed in PubChem BioAssay.
